The test system of the test is MDA-MB-468 breast. Nature of the test: NCI-60 one-dose screen, 48 h (100 = growth as untreated, 0 = no growth, -100 = all killed). The note with it: 10 µM unless noted.

Compounds without any hit were thinned out: in the full panel of roughly 83,000, 20% have a hit.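 96-well plates, one dose, 48 hours. Percent growth reported; active if below 10.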 Values without a mark were called inactive. Calls of active or inactive are those of the source.

Consider `CCNC(=O)Nc1ncccc1OCc1ccc(F)cc1`, for which the growth is 101%.
Take `COc1cnc2c(c1)C(=O)c1c-2n(CCCn2ccnc2)c(=O)c2cc(OC)c(OC)cc12`: the growth was -25.7% (active).
Consider `CCCCCCC1(/C=N/NC(N)=O)NC(=O)NC1=O` (stereo not drawn), for which the growth is 92.1%.
With `CCOC(=O)c1sc2ncc(-c3ccc(OC)cc3)n2c1C` the figure was 103%; with `Nc1ccccc1NC(=O)c1ccc(CCCC(=O)Nc2ccc(C3CC3N)cc2)cc1` (stereo not drawn), -4.41% (active); with `COc1ccc(-n2c(/C=C3\C(=O)Nc4ccccc43)ccc2CO)cc1`, 96.4%.
For the compound `O=c1scc(-c2ccc(C(F)(F)F)cc2)s1`, the growth was 72.5%.
With `O=C(CCCCCNC(=O)c1cc(=O)c(O)co1)Nc1ccccc1` the figure was 108%; with `C#Cc1c2c(c(OC)c3c1OCO3)[C@H]([C@H]1OC(=O)c3c1ccc(OC)c3OC)N(C)CC2`, 79.9%; with `N#Cc1ccc(NC2c3ccccc3CC2O)cc1` (stereo not drawn), 107%.
Turning to `O=C1Nc2ccc(F)cc2/C1=C\C(=O)c1ccc(NS(=O)(=O)c2ccccc2)cc1`, the growth was 90.3%.
For `CCCOc1ccc2c(c1)CC[C@@H]1[C@@H]2CC[C@@]2(C)[C@H]1CC[C@]2(C)O`, the growth is 59.8%.
Then `O=C1Nc2cc(-c3ccncc3)ccc2/C1=C/c1ccc[nH]1`, with -15.9% (active); and `COc1ccc(-c2cc(-c3cccnc3)nc3sc4c(N)c(C(C)=O)c(-c5ccccc5)nc4c23)cc1OC`, with 76.3%.
With `CC(=O)OCC1OC(OCC2OC(OC(C)=O)C(OC(C)=O)C(OC(C)=O)C2OC(C)=O)C(OC(C)=O)C(OC(C)=O)C1OC(C)=O` (stereo not drawn) the figure was 81.3%; with `CCOC(=O)c1cc(C)n(-c2ccc(C(=O)O)cc2)c1C`, 65.5%; with `COc1ccc(/C(=C\c2cc(OC)c(OC)c(OC)c2)C(=O)N2CCNCC2)cc1`, 94.3%.
With `C[C@]12CCc3c(ccc4cc(O)ccc34)[C@@H]1CC[C@H]2O` the figure was 81.3%; with `O=C(/C=C/c1ccc(C(F)(F)F)cc1)c1ccc(Nc2nc(NCCO)nc(Nc3ccc(Cl)cc3)n2)cc1`, 69.4%.
For the compound `C/C(=C\CCc1ccsc1)CC/C=C(\C)CCCN1CCC(CO)CC1`, the growth is -27.3% (active).
In the case of `Cc1nn(-c2ccc([N+](=O)[O-])cc2)c2ncnc(N/N=C/c3ccccc3O)c12`, the growth is -16.6% (active).
With `CC(C)(C)CC(C)(C)Nc1c(-c2c(O)c3ccccc3oc2=O)nc2c(Cl)cc(C(F)(F)F)cn12` the figure was 92.2%.
Then `COC(=O)[C@@H]1CC[C@]2(C)[C@H](CC[C@@H]3O[C@@]32C)[C@@]1(C)CC(=O)c1ccoc1`, with 95.7%.
Turning to `O=C(NC1CCCCCC1)c1ccc2c(=O)n3c(nc2c1)CCCCC3`, the growth is 81.2%.
Consider `NC1(N2SC(S)=C3CCCC=C32)CCCCC1`, for which the growth was 99.9%.
Take `COc1ccc2cc(-c3cc(OC)c(OC)c(OC)c3)c(=O)oc2c1`: the growth is 46.5%.
Then `N=C(N)c1ccc(-c2ccc(-c3ccc(F)cc3)s2)s1`, with -77% (active); and `CCN(CC)CCN1C(=O)c2c(c3c4ccccc4[nH]c3c3[nH]c4ccccc4c23)C1=O`, with 89.2%; and `CC1CCCN(CCCCOc2ccc(-c3ccc(C#N)cc3)cc2)C1` (stereo not drawn), with 87.6%.
For the compound `CNC1(C#N)CCN(Cc2ccccc2)CC1`, the growth was 85.6%.
With `COc1cccc(/C=C/C(=O)c2cc3c(N)c(C(=O)Nc4ccccc4)sc3nc2C)c1` the figure was 15.3%; with `COc1ccc(/C(C)=N/NC(=O)CSc2nc3ccccc3c(=O)n2CCc2ccc(S(N)(=O)=O)cc2)cc1`, 33.8%; with `O=C1c2cccc3c(-c4ccc5c(c4)ncn5C4CCCCC4)ccc(c23)C(=O)N1CCO`, 78.9%.
As for `COC(=O)C1(C)Cc2cc(OC(C)=O)c(OC(C)=O)cc2N1` (stereo not drawn), the growth was -3.93% (active).
Then `COc1cc(NCC(O)CN(CC(C)C)C2CCCC2)c2ncccc2c1` (stereo not drawn), with -13.4% (active); and `COc1c(N)c2c(c([N+](=O)[O-])c1OC)C(=O)OC2`, with 107%; and `O=[N+]([O-])c1c(O)c(CNCCCO)cc(CNCCCO)c1O`, with 108%.
With `COc1ccc(Nc2ncnc3ccc(-c4cncc(NS(C)(=O)=O)c4)cc23)cc1Cl` the figure was -10.1% (active).

For the origin of these results see PubChem BioAssay (NCI).
